# Compounds with a hit are over-represented: about 3% of the library has one in this group of screens.
# Sm TGR inh – qHTS Assay for the Inhibitors of Schistosoma Mansoni Peroxiredoxins; Schistosoma mansoni thioredoxin glutathione reductase (TGR), Q962Y6; purified TGR, DTNB reduction, TNB absorbance 405 nm; Potency, µM (top dose mostly 114 µM), for the others: at the top dose activity change, negative = inhibition, most hits filed as inhibitors; 3% of 360,000 active; AID 485364, 2010; active means well fitted inhibition curve with a large enough effect; inconclusive means small, poorly fitted or top-dose-only effect; inactive means no such curve, though single readings can be large or run the other way; further: on the % scale 0 is the no-effect control and ±100 the full control effect; nearly all actives have a fitted effect of over 60% in size
#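 First, TGR (20 nM dispensed) and NADPH were mixed with compound. Second, a 15 min room-temperature incubation followed. Third, further NADPH and then DTNB were added to start the reaction. Finally, TNB absorbance was monitored kinetically.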
# SARS PLP yeast – qHTS of Yeast-based Assay for SARS-CoV PLP; S. cerevisiae expressing SARS-CoV PLpro, growth rescue; 0.19% of 330,000 active; Potency, µM (doses to about 32.9 µM), for the others: at the highest dose activity, positive = growth rescue, most hits filed as activators; calls by dose curve; further: 0% is about no effect; nearly all actives have a fitted effect of over 55% in size
# * = called active by the depositor; ? = inconclusive; / = no result given. Potency means the concentration at half of the fitted maximal effect.
SMILES,Sm TGR inh,SARS PLP yeast
COc1ccc(NC(=O)CN(C)CC(=O)Nc2sc3c(c2C(N)=O)CCC3)cc1,50µM*,-4%
COc1ccc(Cl)cc1NC(=O)Cn1c(=O)n(Cc2cccs2)c(=O)c2cccnc21,-1%,/
COc1cccc(NC(=O)NC2(C(F)(F)F)Oc3ccccc3O2)c1,40µM*,-4%
COC(=O)c1cc2occc2n1Cc1nc(-c2cccc(Br)c2)oc1C,-4%,/
COc1ccc(OC)c(/C=C/C(=O)N2C(=O)c3cccc(N)c3C2=O)c1,-12%,-19%
Cc1cccc(N2CCN(C(=O)CN3C(=O)COc4ccc(S(=O)(=O)N5CCC(C)CC5)cc43)CC2)c1C,3%,/
COc1ccccc1N1CCN(c2nc3c(S(=O)(=O)c4ccc(C)c(C)c4)nnn3c3ccc(Cl)cc23)CC1,-2%,/
O=C(CCn1c(=O)c2cccn2c2cccnc21)N1CCN(c2ccc(F)cc2)CC1,4%,/
O=C(CCS(=O)(=O)c1nc(-c2cccs2)cc(C(F)(F)F)n1)Nc1cc(Br)ccc1O,18µM*,/
O=C(c1ccco1)[C@@H]1[C@@H]2C(=O)N(c3ccc(Br)cc3)C(=O)[C@@H]2C2c3ccccc3C=CN21 (some centres undefined),18µM*,-1%
CCOc1ccccc1CNC(=O)c1ccc2nc(Cc3ccc(OC)cc3)oc2c1,-2%,/
Cc1ccc(C)c(-c2csc(-c3c(N)c(C(=O)c4ccc5c(c4)OCO5)n4ccccc34)n2)c1,-3%,/
COc1ccc(-c2nc3sc(CCNC(=O)C(=O)Nc4c(C)cccc4C)c(C)n3n2)cc1,18%,/
CSCCC(NS(=O)(=O)c1cccs1)C(=O)Nc1ccc(C)c(Cl)c1 (centres undefined),5%,/
O=C(O)c1cc(-c2ccco2)[nH]n1,50µM*,15%
CCN(CC)c1ccc(NC(=O)c2cc(CN3CCCC3)on2)c(C)c1,4%,/
COc1ccc(NC(=O)CC(c2ccccc2)c2ccco2)cc1 (centres undefined),40µM*,-1%
COC(=O)c1ccc2c(c1)C(C)(C)C(/C=C/c1ccccc1O)=[N+]2C,50µM*,-24%
CCOC(=O)c1cnc2c(Cl)c(Cl)ccc2c1Nc1ccc(N(C)C)cc1,0%,/
O=S(=O)(c1ccccc1)N1CCN(S(=O)(=O)c2ccc(F)cc2)CC1,-21%,5%
COc1ccc(-c2nc(SCC(=O)N3CCC(C)CC3)n[nH]2)cc1,18%,/
Cc1ccc(-n2nc(-c3ccco3)cc2C(=O)O)cc1,25µM*,1%
COc1cc(O)oc1C=Nc1ccc(Cl)cc1Cl,79µM*,-7%
CCN1CCN(c2ccc(N)cc2C)CC1,3%,1%
CN1CCN(c2ccc(Cl)cc2NC(=O)CCN2C(=O)c3ccccc3C2=O)CC1,40µM*,2%
SMILES,Sm TGR inh,SARS PLP yeast
Cc1ccc(CCNC(=O)c2ccc3c(Cl)c4c(nc3c2)CCCC4)cc1,-2%,/
COc1ccc(-c2nnc(SCC(=O)Nc3cccc(C(F)(F)F)c3)nc2-c2ccc(OC)cc2)cc1,-13%,/
COc1ccc(NC(=O)CCS(=O)(=O)c2cccc3nonc23)cc1,?,-6%
O=C(CSc1ccc2nnc(-c3ccccn3)n2n1)NCc1ccc2c(c1)OCO2,-6%,-18%
Cc1ccc(S(=O)(=O)Cn2nnnc2CN(Cc2ccco2)Cc2cccs2)cc1,45µM*,-27%
O=C(CCn1c(=O)c2cccn2c2ccc(F)cc21)NCc1ccccc1F,2%,/
C=Cc1ccc(N=Cc2c(O)ccc3ccccc23)cc1,63µM*,-6%
Cc1ccc(CS(=O)Cc2ccc(C(=O)NCc3ccc4c(c3)OCO4)o2)cc1 (centres undefined),-12%,-5%
CC1=C(C)/C(=N\OS(=O)(=O)c2ccc(C)cc2)C=CC1=O,7.9µM*,-83%
Cc1c(N=C2C=CC(=O)c3ccccc32)c(=O)n(-c2ccccc2)n1C,13µM*,-5%
CCOC(=O)c1c(N2C(=O)CC(Sc3ccccc3C(=O)O)C2=O)sc(C)c1C (centres undefined),4.5µM*,-6%
CC(C)(C)N=C1C([N+](=O)[O-])=CC=C2C1=NC1(CCCCC1)N2O,?,3%
O=C(CNc1cccc2ccccc12)N/N=C/C=C/c1ccco1,8%,-8%
CC(=O)c1c2c3c(cccc3n(C)c1=O)C(=O)c1ccccc1-2,8.9µM*,0%
COc1ccccc1CNC(=O)CCS(=O)(=O)c1cccs1,35µM*,4%
COc1ccc(CNc2ccccn2)c(O)c1,?,18%
Cc1c(C(=O)NCCc2ccc(Cl)cc2)sc2nc3n(c(=O)c12)CCCC3,45µM*,/
CCOC(=O)c1cccc(NC(=O)CCc2c(C)nn(-c3ccc(N4CCCCC4)nn3)c2C)c1,-2%,/
CCSc1nnc2c(n1)OC(c1ccc(OC)cc1OC)N(C(C)=O)c1ccccc1-2 (centres undefined),8%,/
COc1ccc(-c2ccc(CCC(=O)O)n2NC(=O)c2ccc(O)cc2)cc1,-29%,0%

# From PubChem
